# Rows were chosen to be rich in hits. Some 2.8% of all compounds tested hit in one or more screens of this group.
# KKLEB tox = CF airway cell cytotoxicity counter-screen | activity change (cytotoxicity), % at 5 µM | KKLEB CF airway cells viability, ATPlite luminescence, overnight; active compounds read low; cells stimulated with P. aeruginosa culture filtrate | actives 0.36% (n = 360,000);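 active = corrected activity change at or below -50% at 5 µM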
# CF NFkB inh = blocks PAF-induced NF-kB reporter in cystic fibrosis cells; KKLEB NF-kB-GFP reporter, GFP fluorescence overnight; inhibition, % at 5 µM; actives 0.86% (n = 360,000);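 active = at least 50% inhibition at 5 µM, scaled per plate between neutral and stimulator controls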;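 also: PAF is a Pseudomonas aeruginosa culture filtrate used as stimulus; plate controls were PAF-stimulated DMSO wells for no effect and unstimulated DMSO wells for full effect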
# Shn3 3UTR inh = Schnurri-3 reporter inhibition in Clone20 osteoblasts. actives 0.52% (n = 360,000). inhibition, % at 12.5 µM. Clone20 osteoblast Shn3 3'UTR firefly luciferase, 24 h. AID 588674;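 active = mean inhibition of at least 75% with every replicate also reaching 75%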;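 also: 0% = median of neutral control wells and 100% = pilot-screen positive control compound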
# HIF-2a inh = blocks HIF-2a reporter activity | 786-0 RCC cells HIF-2a reporter, luciferase luminescence, overnight | inhibition, % at 18.8 µM | actives 0.72% (n = 360,000);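 active = inhibition of the luminescence signal of 40% or more relative to plate controls, in a single-dose primary screen at 18.75 µM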
# Peg3 prom inh = inhibitors of Peg3 promoter. HeLa PEG-Prom luciferase reporter, luminescence, overnight. inhibition, % at 20 µM. actives 1.7% (n = 360,000);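 active = inhibition of at least 50% at 20 µM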
# MITF TRPM1 inh = MITF TRPM1 promoter inhibition in SK-MEL-5 cells; SK-MEL-5 TRPM1 promoter luciferase, 24 h; inhibition, % at 12.5 µM; actives 0.83% (n = 330,000); AID 488899;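 active = mean inhibition across replicates of 60% or more, whatever share of single replicates reaches that level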
# * hit, by the source's call; / = no result shown.
SMILES,KKLEB tox,CF NFkB inh,Shn3 3UTR inh,HIF-2a inh,Peg3 prom inh,MITF TRPM1 inh
O=C(Cc1ccccc1)N/N=C/c1cc(Br)cs1,-2,15,-12,-144,-90,-15
CCN(CC)C(=O)c1ccc2c3c(cccc13)C(=O)N(CCc1ccc(OC)c(OC)c1)C2=O,-6,4,24,3,60*,26
Cc1cc(C)n(CCCNC(=O)c2ccc(C)c(S(=O)(=O)N3CCOCC3)c2)n1,9,14,-6,11,1,0
COc1ccc(-c2cn3c4c(sc3n2)CCCC4)cc1,-67*,-10,5,-19,-58,-8
CC(=O)Oc1cc(C(=O)OCC(=O)NC23CC4CC(CC(C4)C2)C3)cc(OC(C)=O)c1OC(C)=O,-7,8,91*,10,-31,-3
CCCCCCCCC(c1nc2ccccc2[nH]1)N1CCN=C1c1cc2ccccc2[nH]1 (stereo not given),-26,14,16,29,100*,/
CC(=O)Nc1ccc(C=NN=C2c3ccccc3-c3ccccc32)cc1,-1,-46,26,-91,74*,0
COc1cccc(-n2c(N)c(C(=O)Nc3c(C)n(C)n(-c4ccccc4)c3=O)c3nc4ccccc4nc32)c1,-27,19,20,8,60*,13
NC(=O)C1(c2ccccc2)OC1c1ccccc1 (stereo not given),5,14,-9,-27,-30,-17
CC(C)(C)OC(=O)NCc1ccc(NC(=O)c2nc[nH]c2C(=O)NCCCCCCNC(=O)c2[nH]cnc2C(=O)Nc2ccc(CNC(=O)OC(C)(C)C)cc2)cc1,-83*,88*,31,13,101*,5
Cc1ccc(S(=O)(=O)Cc2cc(F)c([N+](=O)[O-])cc2[N+](=O)[O-])cc1,4,-2,-3,15,117*,52
CC(C)C[C@H](NC(=O)c1nc[nH]c1C(=O)NC(c1ccccc1)c1ccccc1)C(=O)OC(C)(C)C,-2,34,28,35,84*,9
COc1ccc(N=Nc2ccc(N)nc2N)cc1,20,-32,-58,-342,-358,-66
O=C(C1CCN(S(=O)(=O)c2cccc3cccnc23)CC1)N1CCN(c2ccc(Cl)cc2)CC1,-12,1,53,21,21,32
CSc1ccc(CN2CCC(CO)(Cc3ccc(Cl)cc3)CC2)cc1,-18,2,12,17,73*,22
CO/N=C(\Cn1ncc(NC2CCCCC2)c(Br)c1=O)c1ccc(Cl)cc1,-1,27,88*,14,25,10
Cc1ccc([C@@H]2CC(=O)[C@@H]3CN(S(=O)(=O)c4ccccc4C)[C@H](c4ccc(Cl)cc4)C[C@@H]3N2S(=O)(=O)c2ccc(C)cc2)cc1,6,34,91*,-19,11,/
N=c1oc2ccc3ccccc3c2cc1C(N)=S,18,-24,1,-12,-7,13
O=C(O)c1cccc(NC(=S)N/N=C/c2ccccn2)c1,7,11,24,36,-62,63*
CSc1nc(N)nc(SCC(=O)Nc2ccc(Cl)cc2)c1C#N,-17,0,16,-145,-96,-14
Cc1sc2ncnc(Sc3nnnn3-c3ccccc3)c2c1C,-54*,80*,1,24,72*,69*
C=CCNC(=O)COC(=O)COc1ccc(Cl)cc1,11,-6,-1,16,14,-7
CCn1c2c(c3cc(OCC(C)C)ccc31)CCCC2=O,-4,12,24,10,9,-13
O=C(Nc1cccc(-c2nc3ccccc3s2)c1)C1=COCCO1,-7,-22,-43,-115,-163,-4
CCOC(=O)c1cnc2ccc(C(=O)OC)cc2c1Nc1ccc(C(=O)O)cc1,-2,7,3,12,10,9
CCO[C@@H]1OC(C(=O)NC2CC2)=C[C@H](c2coc3ccccc3c2=O)[C@H]1CCCO,13,7,92*,17,-4,-4
Cc1cc[n+](C2=C([O-])c3ccccc3C(=O)/C2=N\S(=O)(=O)c2cccs2)cc1C,10,-25,1,7,-3,28
CCCCNC(=O)c1nc(-c2ccccc2)oc1-c1ccc(Cl)cc1,/,/,/,-81,/,/
CCSc1nnc(NC(NC(C)=O)(C(F)(F)F)C(F)(F)F)s1,16,14,-3,-6,-16,2
CCOC(=O)[C@]12CCC=C1N(Cc1ccccc1)C(=O)[C@H](CC(=O)NCCC(C)C)C2,/,/,/,5,/,/

# Screening results from PubChem.
